Measured values taken from PubChem BioAssay AID463173 (ICCB-Longwood Screening Facility, Harvard Medical School, 2010).
Screen size: about 52,000 compounds; about 4,300 (8.3%) were called active. No stated cut-off is given here; in the data, active means survival mostly below about 52% (no sharp cut-off); inactive means mostly above about 56%. The sample as a whole holds a higher share of actives than the screen did.

Test system: DeltatarO mutant
Experiment: growth inhibition of S. aureus wild type versus tarO mutant, primary screen, teichoic acid synthesis inhibitors, RN4220, OD600 (AID 463173)
Conditions: OD600, 18 h, hits give low values, screened at 18.75 µg/mL (by protocol)

Structure (SMILES)	survival
Cc1ccc(NC(=O)c2c(NC(=O)c3ccccc3Cl)sc3c2CCC3)cc1	160% (inactive)
Cc1cccc(N2CCN(C(=O)Cn3nc(C)n4cccc4c3=O)CC2C)c1 (centres undefined)	90% (inactive)
CCC(=O)NCc1nc2ccccc2n1Cc1ccccc1	122% (inactive)
CCC(c1nnnn1Cc1ccccc1)N(Cc1cccs1)Cc1cc2ccc(C)cc2[nH]c1=O (centres undefined)	103% (inactive)
O=C(COCc1cc(-c2ccco2)on1)Nc1cccc(O)c1	78% (inactive)
Cc1ccc(CN2C(=O)c3ccccc3Sc3ccc(C(=O)NCc4ccco4)cc32)cc1	81% (inactive)
CCC(=O)Nc1ccccc1-c1nc2ccccc2n(CC(=O)Nc2ccc(C)c(C)c2)c1=O	47% (inactive)
COC(=O)C1(CO)NC(c2ccc(Cl)cc2)C2C(=O)N(C)C(=O)C21 (centres undefined)	66% (inactive)
Cc1c(Cl)cccc1NC(=O)Nc1ccc2snnc2c1	-4% (active)
O=C(NCc1ccccc1)c1ccc2c(c1)CCN2S(=O)(=O)c1ccccc1	36% (active)
COc1ccc(C(=O)Nc2ccc3oc(-c4ccc5ccccc5c4)nc3c2)cc1Br	63% (inactive)
Cc1ccc(CNC(=O)Cn2c(-c3cccs3)cc3cc(Cl)ccc32)cc1	79% (inactive)
O=C(CCNS(=O)(=O)c1cccc2nonc12)Nc1ccc(F)cc1	45% (active)
COc1ccc(Nc2nc3ccccc3c3nnc(C)n23)cc1Cl	48% (inactive)
CN1CCc2nc3sc(C(=O)Nc4ccccc4C(F)(F)F)c(N)c3cc2C1	150% (inactive)
CCn1nnc2cc(C(=O)Nc3cccc(C)c3C)ccc21	72% (inactive)
Cc1ccc(CNC(=O)CC(C)S(=O)(=O)c2cc3c(cc2C)NC(=O)CO3)cc1 (centres undefined)	89% (inactive)
CC1CCCN(CCCNC(=O)c2cc3c(Cl)nc4ccccc4c3s2)C1 (centres undefined)	125% (inactive)
CCOC(=O)c1cccc(NC(=O)CCc2c(C)nc3c4cccnc4nn3c2C)c1	100% (inactive)
Cc1cccc(NS(=O)(=O)c2c(C)nc3sccn3c2=O)c1C	108% (inactive)
CCOc1ccc(OCC)c(NC(=O)C2CCN(S(=O)(=O)c3ccc(Br)s3)CC2)c1	80% (inactive)
COc1ccc(NC(=O)c2noc3c2CCCC3)cc1Cl	83% (inactive)
O=C(Cn1cc(SCc2ccc(F)cc2)c2ccccc21)N1CCCCC1	79% (inactive)

Structure (SMILES)	survival
CCOC(=O)C1CCN(C(=O)c2ccc3c(c2)N=C(CC)c2cc(C)ccc2S3)CC1	36% (active)
Cc1oc2c(cc(NS(=O)(=O)c3ccc(Cl)cc3)c3ccccc32)c1C(=O)OCc1ccccc1	52% (inactive)
CN(CCCNC(=O)c1cc2c(=O)n(C)c3ccccc3c2s1)Cc1ccccc1	94% (inactive)
COc1ccc(CCN2C(=O)c3[nH]nc(-c4ccccc4O)c3C2c2ccccc2)cc1 (centres undefined)	22% (active)
Cc1ccc(C)c(C(=O)CSc2nc(-c3ccccc3)nc3c2CCCC3)c1	2% (active)
Cc1cccc(C)c1Nc1c(-c2ccsc2)nc2ccc(Cl)cn12	80% (inactive)
Cc1ccc(NC(=O)N2CC3CCCN3c3ccccc32)cc1Cl (centres undefined)	62% (inactive)
N#Cc1cc(C#N)c(SCC(N)=O)nc1N	72% (inactive)
CCn1ccc2c(OCC(=O)Nc3ccc(C(C)=O)cc3)cccc2c1=O	66% (inactive)
COCCNC(=O)c1ccc2c(=O)n(CCOC)c(SCC(=O)c3c[nH]c4ccccc34)nc2c1	17% (active)
CCOC(=O)CSc1nc2ccccc2c(=O)n1-c1ccc(C(=O)NCCOC)cc1	96% (inactive)
CN(C(=O)CSc1nc2ccc(NC(=O)c3ccccc3F)cc2s1)c1ccccc1	103% (inactive)
Cc1ccc(-c2cc(C(=O)O)n(Cc3ccccc3)n2)cc1	67% (inactive)
Cc1ccc(Cn2c(CNS(=O)(=O)c3ccc(Cl)s3)nc3cccnc32)cc1	124% (inactive)
CCc1c(C)c2ccc(O)c(CN3CCN(c4ccccc4)CC3)c2oc1=O	56% (active)
COCCCNC(=O)C1CCN(Cc2nc(-c3ccc(OC)c(OC)c3)oc2C)CC1	88% (inactive)
O=C(/C=C\c1ccco1)Oc1cccc2cccnc12	2% (active)
CCCn1c2ccccc2c2cnn(CC(=O)NCC3CCN(Cc4ccccc4C)CC3)c(=O)c21	55% (inactive)
N#Cc1c(/N=C/c2cccnc2)sc2c1CCC2	100% (inactive)
Cc1ccc(C(=O)O)cc1NC(=O)c1nsc2ccccc12	103% (inactive)
O=C(CN1C(=O)COc2ccc(Cl)cc21)Nc1ccc(F)cc1	67% (inactive)
Nc1ncc(Cc2ccccc2)s1	75% (inactive)
COC(=O)c1c(N)n(-c2ccc(OC)c(Cl)c2)c2nc3ccccc3nc12	93% (inactive)

Structure (SMILES)	survival
CC(C)(C)NS(=O)(=O)c1ccc2nc(NC(=O)c3cccnc3)sc2c1	86% (inactive)
COc1ccc(NC(=O)CC2C(=O)N(c3ccc(C)cc3)C(=O)N2Cc2ccc(C)cc2)cc1 (centres undefined)	68% (inactive)
COC(=O)CSc1nnc(-c2cccc(O)c2)o1	82% (inactive)
COc1ccc(Nc2nnc(-c3cc4c(ccc5ccccc54)oc3=O)s2)cc1	82% (inactive)
CCOc1ccc(CCNC(=O)c2ccc3c(c2)nc2n3CCOC2)cc1OCC	79% (inactive)
COc1ccc2c(c1)c1c(c(=O)n(-c3ccccc3C)c(=O)n1CC(=O)NCc1ccc(C)cc1)n2C	75% (inactive)
CCN(CC)CCNC(=O)C(=O)NCC(c1cccnc1)N1CCN(c2ccc(F)cc2)CC1 (centres undefined)	79% (inactive)
S=C(NCCCN1CCOCC1)N1CCN(c2ccccc2)CC1	84% (inactive)
O=S(=O)(Nc1cccc(C(F)(F)F)c1)c1ccc(NS(=O)(=O)c2ccc3c(c2)OCCO3)cc1	6% (active)
Cc1ccc(Cn2c(=O)n(CCc3ccccc3)c(=O)c3c(C)c(C)sc32)cc1	24% (inactive)
CCCCn1cc2c(c1-c1ccccc1Br)c(=O)n(C)c(=O)n2C	76% (inactive)
COc1ccc(CCNCc2c(C(=O)O)c(C)n(Cc3c(F)cccc3Cl)c2C)cc1OC	121% (inactive)
CC(C)(C)c1ccc(C(=O)N2CCC(c3noc(-c4ccc(S(=O)(=O)N5CCCC5)cc4)n3)CC2)cc1	89% (inactive)
Cc1cc(C)cc(NC(=O)C2CCN(c3nc4ccccc4nc3C(F)(F)F)CC2)c1	93% (inactive)
Cc1ccc(-c2noc(-c3ccccc3NC(=O)C3CC(=O)N(c4cccc(C)c4)C3)n2)cc1 (centres undefined)	66% (inactive)
COc1ccc(-c2cc(C)no2)cc1S(=O)(=O)N1CCN(c2ccc(C(C)=O)cc2)CC1	91% (inactive)
COc1ccc(-n2ncc(C(=O)NCCCN3CCCCC3)c2C2CCN(C(=O)OC(C)(C)C)CC2)cc1	73% (inactive)
COC(=O)c1cc2occc2n1Cc1nc(-c2ccc(C)cc2)oc1C	69% (inactive)
Cn1c(=O)c2c(-c3ccccc3Br)n(Cc3ccccc3)cc2n(C)c1=O	88% (inactive)
CCOc1ccc(-c2cn3c(n2)sc2cc(C(=O)NCCCN4CCCCCC4)ccc23)cc1	-2% (active)
Cc1ccc(-c2nc3nc(C)cc(N4CCN(c5cccc(C)c5C)CC4)n3n2)cc1	128% (inactive)
COc1ccc(C2CC(=O)N(Cc3ccc(F)cc3)c3ccccc3S2)cc1OC (centres undefined)	100% (inactive)
CCS(=O)(=O)c1ncc(N(Cc2ccco2)Cc2ccccc2F)c(C(=O)Nc2cccc(Cl)c2)n1	60% (inactive)

Structure (SMILES)	survival
O=C(Nc1ccc(NC(=O)c2cc3ccccc3o2)cc1)c1ccccc1	86% (inactive)
CSc1nc2c([nH]c3ccccc32)c(=O)n1-c1ccc(C)cc1	87% (inactive)
CCOC(=O)CCc1c(C)nc2cc(-c3cc(OC)cc(OC)c3)[nH]n2c1=O	90% (inactive)
COc1ccccc1N1CCN(S(=O)(=O)c2c(C)sc3ncn(CC(=O)Nc4ccc(C)cc4Br)c(=O)c23)CC1	73% (inactive)
CCCN1CCN(CCCNC(=O)c2ccc3c(c2)sc2nc(-c4ccc(C)cc4)cn23)CC1	18% (active)
CCOc1ccc(-c2csc(/C(C#N)=C/c3ccc(Br)cc3)n2)cc1	55% (inactive)
CSc1ccc(CCNC(=O)C(C)n2nc(C)c3c(C)n(-c4ccccc4)nc3c2=O)cc1 (centres undefined)	46% (active)
CCN(C(=O)c1cc2c(s1)-c1c(C)cccc1OC2)c1cc(C)ccc1C	-1% (active)
CC(=O)N1CCc2c(sc3nc(SCC(C)C)n(-c4ccc(F)c(Cl)c4)c(=O)c23)C1	63% (inactive)
COc1ccc(Cl)cc1NC(=O)c1cc(S(=O)(=O)NC2CCCCCC2)ccc1F	71% (inactive)
CC(=O)c1ccc(S(=O)(=O)N2CCn3cccc3C2c2ccccc2F)cc1 (centres undefined)	82% (inactive)
COc1ccc2oc(=O)c(C(=O)NCCc3c(C)[nH]c4ccc(C)cc34)cc2c1	40% (active)
CC1C(=O)N2CCCc3cc(S(=O)(=O)N4CCC(C(N)=O)CC4)cc1c32 (centres undefined)	0% (active)
CSCCC(NS(=O)(=O)c1ccc2c(c1)oc(=O)n2C)C(=O)N1CCN(c2cccc(Cl)c2)CC1 (centres undefined)	72% (inactive)
CCOC(=O)c1ccccc1NC(=O)C1CCN(c2ncnc3c2nc2n3CCCCC2)CC1	62% (inactive)
CCOC(=O)c1cc2oc(C)cc2n1CC(=O)N(C)C1CCCCC1	92% (inactive)
COc1cccc(C(=O)Oc2c(Sc3ccc(C)cc3)c(C)nn2C(C)(C)C)c1OC	21% (active)
CCc1nnc(NC(=O)c2nc(SCc3ccccc3F)ncc2Cl)s1	31% (active)
O=C(c1noc2c1CCCCC2)N1CCN(c2ccc(Cl)cc2)CC1	98% (inactive)
Cc1ccc2c(c1)c(=O)c1ccccc1n2CCCC(=O)Nc1ccc(F)cc1F	49% (active)
